Screening results: PubChem BioAssay, National Center for Advancing Translational Sciences (NCATS)
aSyn rescue: qHTS of alpha-syn Inhibitors. Yeast expressing alpha-synuclein, growth rescue, BacTiter-Glo, 24 h. Potency, µM (titrated, usually from 46.1 µM), for the others: at the top dose growth rescue (activation), hits mostly activators. 0.14% of 370,000 active; further: % of control where 0% means no effect; nearly all actives have a fitted effect of over 65% in size
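Galactose-induced alpha-syn yeast (OD600=0.02, raffinose-pregrown) + pinned cpd, 24 hr, 30 deg C; growth by BacTiter-Glo luminescence. Growth restoration scores as activation.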
Abeta rescue: qHTS for compounds that reverse cellular toxicity of Amyloid beta (A-beta) peptide in yeast: Primary Screen. 0.063% of 410,000 active. Potency, µM (highest dose often 46.1 µM), actives largely listed as activators. yeast expressing A-beta42, growth rescue, OD600, 48 h; response scale: 0% DMSO, 100% iron-clioquinol control; further: nearly all actives have a fitted effect of over 55% in size
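Yeast A-beta toxicity model in growth medium with pinned compounds, 48 h at 30 C; growth read as absorbance at 600 nm. Normalized to FeCl3/clioquinol equimolar mix (positive) and DMSO (negative).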
TDP-43 yeast inh: qHTS of TDP-43 Inhibitors. 1.8% of 410,000 active. AID 652104, 2013. TDP-43 expressing yeast growth rescue, BacTiter-Glo, 24 h. Potency, µM (doses to about 46.1 µM), without a hit: at the highest dose growth rescue (activation), actives largely listed as activators; further: % of control where 0% means no effect; nearly all actives have a fitted effect of over 50% in size
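Yeast expressing TDP-43 (pregrown in raffinose, seeded at OD600=0.02 in galactose medium) exposed to compounds 24 hr at 30 deg C. Growth read by BacTiter-Glo luminescence; rescue of toxicity appears as increased signal.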
FUS suppressor: qHTS for Suppressors of FUS Proteinopathy: Primary screen using FUS-linked yeast assay. S. cerevisiae FUS-expressing, growth rescue, OD600, 24 h. Potency, µM (top dose mostly 76.6 µM), usual class: activators. 0.24% of 390,000 active;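 further: plate controls were DMSO vehicle for no effect and reference control for full effect; nearly all actives have a fitted effect of over 55% in size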
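Restored growth of FUS-toxic S. cerevisiae, read as 600 nm absorbance after 24 h at 30C in galactose medium (starting OD 0.005). Controls CP55940 and DMSO.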
Mito fusion act: qHTS Assay for Small Molecule Inhibitors of Mitochondrial Division or Activators of Mitochondrial Fusion; S. cerevisiae fusion-defective mutant growth rescue, CellTiterGlo 48 h; Potency, µM (highest dose often 46.1 µM), for inactives: top-dose growth rescue (activation), most hits filed as activators; 0.23% of 320,000 active; AID 485298, 2010; further: % of control where 0% means no effect; nearly all actives have a fitted effect of over 45% in size
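Temperature-sensitive fusion-defective S. cerevisiae (e.g. fzo1-1, mgm1-5) were grown with compound in YPEG medium (3% ethanol, 3% glycerol) for 48 hours at 37C. Growth rescue was measured as viability by CellTiterGlo luminescence after 10 minutes at ambient.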
An asterisk follows results filed as active; i = inactive; ? = inconclusive; . = no result given; [ ] = remark or other dose. Rows were chosen to be rich in hits. Some 2.2% of all compounds tested hit in one or more screens of this group. The call rests on the fitted dose curve; in most records, active means well fitted curve in the direction sought with a large enough effect; inconclusive means small, poorly fitted or top-dose-only effect, or another doubt; inactive means no such curve, though single readings can be large; an effect the other way counts as inactive or inconclusive. Potency means the concentration at half of the fitted maximal effect.

SMILES	aSyn rescue	Abeta rescue	TDP-43 yeast inh	FUS suppressor	Mito fusion act
CCCCNC(=O)C[C@@H]1C[C@]2(C(=O)OCC)CCC3=C2N(CCC3)C1=O	.	.	.	i	.
COCCNC(=O)c1ccc2c(c1)ncn2-c1cccc(C)c1	.	i	.	i	1.0%
CCCC1Cc2c(sc(N)c2C#N)CO1 (configuration not stated)	4.8%	i	12.6µM*	i	2.6%
Cc1ccc(Nc2c(N)c(=O)oc3ccccc23)cc1	1.1%	i	14.1µM*	i	-6.1%
CCC(O)c1cc2c(cc1NC(=O)c1cccc(Br)c1)OCCO2 (configuration not stated)	7.9%	i	12.6µM*	i	.
CN(C(=O)CSc1ncnc2sccc12)C1CCCCC1	1.2%	i	?	.	4.8%
CCc1nc(SCC(=O)Nc2ccc(F)cc2)c2c(=O)n(C)c(=O)n(C)c2n1	-10.5%	i	0.0%	.	0.3%
COc1ccc(C2=Nc3ccccc3N(C(=O)c3ccc(C)cc3)C2C(=O)NCc2ccccc2)cc1 (configuration not stated)	10.7%	i	2.8%	i	.
O=C(NCC1CCCO1)c1cccc2c1C(=O)c1ccc(N3CCC(Cc4ccccc4)CC3)cc1S2(=O)=O (configuration not stated)	2.5%	i	-2.5%	10µM*	.
O=C(CSc1nnc(SCc2ccc(Cl)cc2)s1)N1CCOCC1	1.0%	i	22.4µM*	i	?
CCN(CC)C(=O)[C@H]1C[C@H](CC(=O)NCc2ccco2)C(=O)N2CCc3c([nH]c4ccc(Cl)cc34)[C@]12C	10.7%	i	28.4%	i	.
C[C@]12c3[nH]c4ccc(Cl)cc4c3CCN1C(=O)[C@@H](CC(=O)NCC13CC4CC(CC(C4)C1)C3)C[C@@H]2C(=O)N1CCCCC1	15.8µM*	i	19.2%	i	.
Clc1cccc(CNc2ccn3nc(-c4ccco4)cc3n2)c1	?	i	15.8µM*	i	.
CC1(C(=O)NS(=O)(=O)Cc2ccccc2)CCN1C(=O)c1ccc(C2CCCCC2)cc1 (configuration not stated)	-46.5%	i	20µM*	i	.
Cc1ccc(NC(=O)N2CC3CCCN3c3ccccc32)cc1C (configuration not stated)	.	i	20µM*	i	.
CC1(C)Cc2nc3sc4c(N(CCO)CCO)ncnc4c3cc2CO1	-2.3%	i	-6.5%	i	-2.4%
Cc1cc(NC(=O)Cn2nc(C)n3cccc3c2=O)ccc1Br	.	i	0.5%	i	.
CCN1CC(C)(C)N(C(=O)c2ccccc2)CC1(C)C	5.6%	i	0.0%	.	.
CCOC(=O)c1ccccc1NC(=O)COC(=O)CCNS(=O)(=O)c1ccccc1	7.2%	?	26.1%	i	-0.3%
O=[N+]([O-])c1nn(-c2ccc3c(c2)OCCO3)n(O)c1=NCCC1=CCCCC1	-0.7%	i	14.1µM*	i	-0.6%
O=C(NCc1ccc(F)cc1F)[C@@H]1CCCN1C(=O)[C@@H]1CCCN1	-1.7%	i	-2.9%	i	.
Cc1cc(N2CCOCC2)n2ncc(-c3ccccc3Cl)c2n1	11.3%	i	12.6µM*	i	13.1%
Cc1ccc(C(=O)O/N=C(\N)c2cccc([N+](=O)[O-])c2)cc1	-12.7%	i	10µM*	i	-2.5%
CC1=C(C(=O)Nc2ccc(Cl)cc2)C(c2cccs2)n2nc(SCc3cccc(Cl)c3)nc2N1 (configuration not stated)	.	i	20.3%	i	.
CC1CCC(Nc2ncnc3onc(-c4ccc(Cl)cc4)c23)CC1 (configuration not stated)	-1.2%	i	20µM*	i	.
O=C(Nc1nc(-c2ccccn2)cs1)c1ccc2c(c1)OCCO2	?	12.6µM*	?	i	0.5%
CCOc1cccc(C2C=C(c3ccc4c(c3)OCO4)NC(c3ccccc3Cl)N2)c1O (configuration not stated)	-4.1%	.	.	.	.
COc1cccc(NC(=O)C(Cc2ccccc2)n2cccc2)c1 (configuration not stated)	8.1%	i	12.6µM*	i	20.2%
CC(C)NC(=O)CSc1ccccc1C(=O)NNC(=O)Cn1ccc(C(F)(F)F)n1	0.9%	i	28.0%	.	-5.6%
